Only some compounds are listed: those with a hit (about 2.4% of all), similar ones and a draw of the others.
AmpC inh det: Promiscuous and Specific Inhibitors of AmpC Beta-Lactamase (assay with detergent); P00811; purified AmpC, nitrocefin hydrolysis with detergent; Potency, µM (titrated, usually from 28.7 µM), inactives show at the top dose activity change, negative = inhibition; hit rate 0.09% among 71,000; active means well fitted curve in the direction sought with a large enough effect; inconclusive means small, poorly fitted or top-dose-only effect; further: on the % scale 0 is the no-effect control and ±100 the full control effect
Target sequence (P00811 whole entry, looked up): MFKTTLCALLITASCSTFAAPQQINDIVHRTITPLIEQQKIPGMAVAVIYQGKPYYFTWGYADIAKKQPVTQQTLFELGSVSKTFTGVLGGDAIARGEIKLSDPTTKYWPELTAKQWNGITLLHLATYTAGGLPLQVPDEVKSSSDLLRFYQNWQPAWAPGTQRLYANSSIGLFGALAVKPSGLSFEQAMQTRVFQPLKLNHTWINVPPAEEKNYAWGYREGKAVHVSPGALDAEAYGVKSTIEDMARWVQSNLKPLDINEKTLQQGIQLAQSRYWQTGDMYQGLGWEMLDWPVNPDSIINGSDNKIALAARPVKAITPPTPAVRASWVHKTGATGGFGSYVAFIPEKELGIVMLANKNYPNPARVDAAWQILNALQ
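E. coli AmpC (5.3 nM) in 20 mM phosphate pH 7.0 with 0.01% Triton X-100, preincubated 15 min RT with compound; nitrocefin (2 uL of 800 uM stock) hydrolysis followed by 480 nm absorbance every 20 s over 4 min.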
AmpC nodet inh: Promiscuous and Specific Inhibitors of AmpC Beta-Lactamase (assay without detergent). AmpC nitrocefin hydrolysis, absorbance 480 nm, no detergent. Potency, µM (doses to about 28.7 µM), without a hit: at the top dose activity change, negative = inhibition. hit rate 1.8% among 71,000; further: % of control where 0% means no effect
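Enzyme, pH 7.0 phosphate. Compound titrations were pre-incubated with AmpC for 15 min at room temperature before nitrocefin (stock 800 uM) addition; product formation was recorded at 480 nm every 20 s for 4 min.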
LT uptake inh: qHTS Assay for Anthrax Lethal Toxin Internalization; Potency, µM (top dose mostly 40 µM), for the others: at the highest dose activity change, negative = inhibition, hits mostly inhibitors; hit rate 0.67% among 70,000; AID 912, 2007; Cells, anthrax lethal toxin internalization, FRET ratio (460/530); further: on the % scale 0 is the no-effect control and ±100 the full control effect; nearly all actives have a fitted effect of over 50% in size
SmPrx2 inh: Schistosoma Mansoni Peroxiredoxins (Prx2); Schistosoma mansoni peroxiredoxin 2 (Prx2); S. mansoni Prx2 activity coupled to TGR/GSH (TGR is thioredoxin glutathione reductase), NADPH fluorescence loss, qHTS; Potency, µM; hit rate 0.07% among 65,000; AID 448, 2006
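Prx2 inhibition was measured as reduced NADPH consumption when electrons flowed from NADPH through TGR and glutathione to Prx2 and H2O2. Plates were read kinetically over 8 min; enzyme reagents were held at 4 deg C during dispensing.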
* hit, by the source's call; i = inactive; ? = inconclusive; . = not tested or not shown; [ ] = dose if it differs, or a comment. Unless noted, the call rests on the fitted dose curve. Potency means the concentration at half of the fitted maximal effect.

SMILES	AmpC inh det	AmpC nodet inh	LT uptake inh	SmPrx2 inh
O=C1[C@H]2[C@H]3[C@H](O)[C@H](O)C/C(=N/OC[C@@H](O)COCc4ccco4)[C@@H]3CC[C@@H]2C(=O)N1Cc1ccccc1	.	.	-3%[8 µM]	.
CC(C)CO/N=C1/[C@H]2O[C@@H]2[C@@H](O)[C@H]2[C@H]1CCn1c(=O)n(C)c(=O)n12	.	.	-4%[1.6 µM]	.
Cc1ccc(-c2noc(CN3C(C)CCCC3C)n2)cc1 (configuration not stated)	12%	4µM*[single pt active]	-12%	>57
CCOC(=O)c1cc2c(=O)n(C)c3ccccc3c2s1	12%	-2%	2%	>57
CCn1c2ccccc2c2cc(NC(=O)C3CCN(S(=O)(=O)c4cccs4)CC3)ccc21	-1%	13µM*	-28%	>57
COc1cccc(-c2nc(NCc3ccccc3OC)c3ccccc3n2)c1	10%	0%	13µM*	>57
CC1CCN(C(=O)Cn2c(=O)oc3ccccc32)CC1	-1%	-5%	2%	>57
CC(CCc1ccco1)NC(=O)Cn1ncc2c(=O)oc3ccccc3c21 (configuration not stated)	14%	4µM*[single pt active]	-15%	>57
Cc1ccccc1-c1nc(CS(=O)CC(=O)NCCN2CCOCC2)c(C)o1 (configuration not stated)	15%	4µM*[single pt active]	-6%	>57
CCCOC(=O)C1C2C=CC3(CN(c4ccc(Cl)c(F)c4)C(=O)C13)O2 (configuration not stated)	13%	?	-15%	>57
c1cc2c3c(c1)c1c(n3CCNC2)CCCC1	16µM*	?	?	>26
CC(=O)NCCNc1ncncc1-c1ccccc1CN(C)C	6%	1%	?	>57
O=C(CCCn1c(=O)[nH]c2ccccc2c1=O)N1CCN(c2ccccn2)CC1	12%	3.2µM*[single pt active]	12%	>57
COc1ccccc1S(=O)Cc1ccc(C(=O)NCCc2ccc(Cl)cc2)o1 (configuration not stated)	11%	73%	2.5µM*	>57
O=c1cnc2cnc(N3CCNCC3)nc2n1C1CC1	0%	-13%	3%	>57
Cc1ccc(C)c(NC(=O)c2nnn(Cc3ccccc3)c2N)c1	24%	-12%	-8%	>57
COC(=O)c1ccc(C(/C=C/[C@@H](C)C(=O)NCCN2CCCC2)NC(=O)OCc2ccccc2)cc1 (some centres not stated)	10%	122%	-4%	.
Cc1ccc2nc(SCC(=O)NCc3ccco3)c(C#N)cc2c1	9%	16µM*[single pt active]	-13%	>57
CCOC(=O)N1CCN(C(=O)CS(=O)Cc2nc(-c3ccc(C)cc3)oc2C)CC1 (configuration not stated)	12%	109%	-16%	>57
COc1ccc(Nc2nc(N3CCCC3)nc3ccccc23)c(OC)c1	-1%	54%	13µM*	>57
O=C(CSc1nnnn1-c1ccccc1)Nc1nsc(-c2ccccc2)n1	-2%	-15%	-24%	>57
CN1CC[C@@]2(CCCN(C(=O)c3cccn3C)C2)C1	1%	20%	-5%	>57
O=C1c2ccccc2C(O)N1Cc1ccc2c(c1)OCO2 (configuration not stated)	13%	4µM*[single pt active]	-5%	>57
O=C(N[C@@]1(C(=O)O)C[C@@H]1c1ccccc1)c1ccccc1	-4%[5.75 µM]	1%[5.75 µM]	-11%[8 µM]	>57
Oc1ccc(Nc2nc(N3CCCC3)c3ccccc3n2)cc1	30%	?	13µM*	>57
SMILES	AmpC inh det	AmpC nodet inh	LT uptake inh	SmPrx2 inh
Cc1ccc(S(=O)(=O)N2CCCC2C(=O)Nc2ccc(O)cc2)cc1 (configuration not stated)	12%	-7%	-1%	>57
Clc1cccc(-c2nc(-c3ccccn3)no2)c1	-1%	11%	-4%	>57
COc1ccc(S(=O)(=O)N2CCN(C)CC2)c2ccccc12	11%	4µM*[single pt active]	19%	>57
CCOc1ccc(-n2c(Cc3cc(=O)[nH]c(=O)[nH]3)nnc2SCC(=O)OC)cc1	9%	4µM*[single pt active]	-10%	>57
CCN(CC)CCNC(=O)Cn1nc(Cc2cccnc2)c2ccccc2c1=O	12%	4µM*[single pt active]	?	>57
Cc1ccc(NC(=O)c2cc(C)on2)cc1	2%	-14%	-25%	>57
Cc1nc2ccc(S(=O)(=O)NC(C(=O)Nc3nccs3)C(C)C)cc2s1 (configuration not stated)	9%	4µM*[single pt active]	-11%	>57
CCOc1ccc(-c2nc(-c3ccc(OC)c(OC)c3)no2)cc1OCC	-2%	25%	.	>57
CC(C)N(Cc1nc(-c2ccccc2)no1)S(=O)(=O)c1ccccc1	3%	4µM*[single pt active]	?	>57
COC(=O)[C@H](NC(=O)c1cc(-c2ccccc2)nc2ccccc12)c1ccccc1	-1%	34%	5µM*	>57
O=C(c1ccncc1)N1CCC2(CC1)CCN(c1ccncc1)CC2	0%	-3%	?	>11
CC(=O)Nc1nc(-c2ccc(Br)s2)cs1	13%	13µM*	-2%	>57
COc1ccc(OC)c(NC(=O)c2nnn(Cc3ccc(Br)cc3F)c2N)c1	13%	3.2µM*[single pt active]	?	?
CCOc1ccc2[nH]c(C)c(CN3CCN(CC)CC3)c(=O)c2c1	6%	-14%	-18%	>57
O=C(O)COc1cccc(-c2ocnc2-c2nc(-c3ccccc3)c(-c3ccccc3)o2)c1	-5%	-3%	-11%	>57
CCCCC#CC1C=CC(OC(C)=O)C(COC(C)=O)O1 (configuration not stated)	.	.	4%[8 µM]	.
O=C(O)c1ccc(C(=O)O)c(C(=O)O)c1.[NH-][C@@H]1CCCC[C@@H]1[NH-].[Pt]	-2%[5.75 µM]	5%[5.75 µM]	-7%[8 µM]	i
COc1ccc(O)c(-c2cc(-c3cccc(Br)c3)n[nH]2)c1	17%	-20%	?	.
CCN1CCN(C(=O)c2cc3c(s2)-c2ccccc2S(=O)(=O)C3)CC1	15%	4µM*[single pt active]	-14%	>57
CN(C)C(=O)[C@]1(C)C[C@H]1[C@H](NC(=O)CNC(=O)[C@@H]1CCCN1C(=O)[C@]1(C)C[C@H]1[C@H](NC(=O)OCc1ccccc1)c1ccccc1)c1ccccc1	8%	154%	-13%	.
CC(C)Cc1cc(C(=O)Nc2sc3c(c2C#N)CCCC3)no1	12%	4µM*[single pt active]	7.9µM*	>57
CN1CCN(CCCN2c3ccccc3Sc3ccc(Cl)cc32)CC1	-2%[12.8 µM]	61%[12.8 µM]	25µM*	>57
COc1ccc2[nH]cc(CCNc3ccnc(-c4ccc5c(c4)OCO5)n3)c2c1	-2%	0%	?	>57
Cc1nc2cc(-c3cccc(F)c3)nn2c(C)c1CCC(=O)N1CCN(c2ccccn2)CC1	10%	4µM*[single pt active]	-16%	>57
C=CCSC1=N/C(=C\c2ccc3c(c2)OCO3)C(=O)S1	3%	4µM*	22%	>57

Screening data (PubChem BioAssay)
